According to the supplement of paper PMC10849652:
About 8,800 targets were measured; listed, in parts, are those with a hit and a random draw of the rest. About 0.5% of all pairs of compound and target were hits. Unmarked numbers belong to inactive results.

What was measured:
Test in all cases: log2 fold change, soluble protein after heating vs DMSO (PISA); higher = thermal stabilisation; K562 lysate, 10 uM; active = over 0.2 and 3.5 SD of the protein, either way, in both replicates (recomputed)
[1] = compound: C#Cc1cccc(Nc2ncnc3cc(OCCOC)c(OCCOC)cc23)c1 [erlotinib]
Outline: (§1)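 Thermal stability, expressed as log-two fold change relative to solvent controls, is given from duplicates. Crude K562 extract in PBS pH 7.4 with 1 mM MgCl2, at 1 mg/mL protein, was treated with 10 μM compound for 30 min and heated in aliquots for 3 min across 48°C-58°C. After pooling, adjustment to 0.5% NP-40 at 4°C and centrifugation at 21,000xg for 90 min, supernatant protein was measured by TMTpro 16plex LC-MS/MS with channel sums equalised.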

[2] = compound: C/C(=N\NC(=O)C1=CC(=CC=C1)S(=O)(=O)N2CCOCC2)/C3=C(C=CC(=C3)Cl)O
Outline: as §1

[3] = compound: C1=CC(=CC=C1C2=NC3=C(N2)C=C(C=C3)C(=O)N)OC4=CC=C(C=C4)Cl
Outline: as §1

[4] = compound: C1=CC2=C(C=CC(=C2)/C=C\3/C(=O)NC(=NCC4=CC=CS4)S3)N=C1
Outline: as §1

[5] = compound: C1=CC2=NC=CN=C2C=C1/C=C/3\C(=O)NC(=O)S3
Outline: as §1

[6] = compound: C1=CC=C(C=C1)C2=NC(=C(N2)C3=CC=NC=C3)C4=CC(=C(C=C4)Cl)O
Outline: as §1

[7] = compound: C1=CC=C2C(=C1)C3=NNC4=CC=CC(=C43)C2=O
Outline: as §1

[8] = compound: C1CCN(C1)C(=O)NC2=CC=CC(=C2)NC3=NC=C(C(=N3)NCCC4=CN=CN4)Br
Outline: as §1

[9] = compound: C1CN(CCC1(CC2=CC=C(C=C2)Cl)N)C3=NC=NC4=C3C=CN4
Outline: as §1

[10] = compound: C1COCCN1CCN2C3=CC=CC=C3N=C2NC(=O)C4=CC(=CC=C4)[N+](=O)[O-] [IRAK-1-4 Inhibitor I]
Outline: as §1

UniProt O75569, sequence (O75569 whole entry, looked up): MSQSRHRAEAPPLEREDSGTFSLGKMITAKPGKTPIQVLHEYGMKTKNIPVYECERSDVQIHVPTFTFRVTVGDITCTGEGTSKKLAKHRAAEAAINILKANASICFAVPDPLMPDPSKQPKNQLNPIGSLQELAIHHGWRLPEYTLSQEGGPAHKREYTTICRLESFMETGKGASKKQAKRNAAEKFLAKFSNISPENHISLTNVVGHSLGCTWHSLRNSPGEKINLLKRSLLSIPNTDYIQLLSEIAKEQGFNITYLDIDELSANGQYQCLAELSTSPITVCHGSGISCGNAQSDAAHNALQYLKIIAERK
UniProt P09884, sequence (P09884 whole entry, looked up): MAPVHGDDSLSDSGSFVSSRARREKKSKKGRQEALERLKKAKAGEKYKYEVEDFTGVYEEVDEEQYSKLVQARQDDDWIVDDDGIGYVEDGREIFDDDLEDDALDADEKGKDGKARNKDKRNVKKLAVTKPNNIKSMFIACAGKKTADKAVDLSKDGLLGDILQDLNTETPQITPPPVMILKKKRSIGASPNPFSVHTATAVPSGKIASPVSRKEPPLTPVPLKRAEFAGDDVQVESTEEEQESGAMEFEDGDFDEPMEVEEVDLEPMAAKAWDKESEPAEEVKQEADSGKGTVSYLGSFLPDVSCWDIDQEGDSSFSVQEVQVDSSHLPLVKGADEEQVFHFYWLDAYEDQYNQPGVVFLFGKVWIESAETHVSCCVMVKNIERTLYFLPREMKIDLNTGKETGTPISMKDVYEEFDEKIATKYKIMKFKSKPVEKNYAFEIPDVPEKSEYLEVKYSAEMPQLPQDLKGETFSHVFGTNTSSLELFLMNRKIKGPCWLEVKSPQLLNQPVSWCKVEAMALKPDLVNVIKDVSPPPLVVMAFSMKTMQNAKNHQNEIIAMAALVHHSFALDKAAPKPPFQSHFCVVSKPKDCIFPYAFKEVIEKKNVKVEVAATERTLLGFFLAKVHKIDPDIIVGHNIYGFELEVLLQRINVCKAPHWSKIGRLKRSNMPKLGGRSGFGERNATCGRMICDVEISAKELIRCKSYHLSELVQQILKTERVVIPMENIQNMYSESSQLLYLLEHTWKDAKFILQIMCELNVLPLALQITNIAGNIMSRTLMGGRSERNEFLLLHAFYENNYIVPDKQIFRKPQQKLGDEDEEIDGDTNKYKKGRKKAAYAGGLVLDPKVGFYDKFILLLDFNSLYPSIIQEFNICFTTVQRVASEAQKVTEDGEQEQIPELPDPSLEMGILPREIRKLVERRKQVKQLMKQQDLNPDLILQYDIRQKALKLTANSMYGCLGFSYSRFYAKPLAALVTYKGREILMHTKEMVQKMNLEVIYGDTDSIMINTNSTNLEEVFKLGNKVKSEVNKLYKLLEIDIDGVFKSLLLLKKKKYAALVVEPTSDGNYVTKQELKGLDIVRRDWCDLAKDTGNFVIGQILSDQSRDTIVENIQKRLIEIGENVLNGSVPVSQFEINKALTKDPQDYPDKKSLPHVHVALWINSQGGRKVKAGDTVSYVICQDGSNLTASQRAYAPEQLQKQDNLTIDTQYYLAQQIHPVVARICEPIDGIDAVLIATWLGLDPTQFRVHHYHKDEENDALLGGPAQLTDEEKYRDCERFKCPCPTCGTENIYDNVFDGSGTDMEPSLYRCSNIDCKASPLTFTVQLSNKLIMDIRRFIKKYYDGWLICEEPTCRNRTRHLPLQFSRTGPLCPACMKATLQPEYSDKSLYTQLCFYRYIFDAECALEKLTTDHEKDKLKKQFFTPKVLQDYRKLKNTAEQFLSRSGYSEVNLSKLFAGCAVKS
UniProt Q96LW4, sequence (Q96LW4 whole entry, looked up): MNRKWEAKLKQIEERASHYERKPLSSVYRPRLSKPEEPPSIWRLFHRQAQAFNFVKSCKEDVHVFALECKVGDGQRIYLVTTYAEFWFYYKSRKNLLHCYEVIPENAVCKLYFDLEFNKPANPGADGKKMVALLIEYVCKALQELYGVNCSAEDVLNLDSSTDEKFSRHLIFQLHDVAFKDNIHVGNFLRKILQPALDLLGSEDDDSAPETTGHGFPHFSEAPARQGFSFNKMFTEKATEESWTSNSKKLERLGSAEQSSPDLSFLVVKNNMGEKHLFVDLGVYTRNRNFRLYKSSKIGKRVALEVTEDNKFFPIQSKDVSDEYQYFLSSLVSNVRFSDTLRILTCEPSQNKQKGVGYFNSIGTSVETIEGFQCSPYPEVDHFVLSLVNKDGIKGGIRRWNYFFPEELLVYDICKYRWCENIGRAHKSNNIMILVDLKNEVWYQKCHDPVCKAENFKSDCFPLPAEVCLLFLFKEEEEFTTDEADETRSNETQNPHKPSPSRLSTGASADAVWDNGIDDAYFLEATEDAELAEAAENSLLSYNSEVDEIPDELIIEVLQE
UniProt P14314, sequence (P14314 whole entry, looked up): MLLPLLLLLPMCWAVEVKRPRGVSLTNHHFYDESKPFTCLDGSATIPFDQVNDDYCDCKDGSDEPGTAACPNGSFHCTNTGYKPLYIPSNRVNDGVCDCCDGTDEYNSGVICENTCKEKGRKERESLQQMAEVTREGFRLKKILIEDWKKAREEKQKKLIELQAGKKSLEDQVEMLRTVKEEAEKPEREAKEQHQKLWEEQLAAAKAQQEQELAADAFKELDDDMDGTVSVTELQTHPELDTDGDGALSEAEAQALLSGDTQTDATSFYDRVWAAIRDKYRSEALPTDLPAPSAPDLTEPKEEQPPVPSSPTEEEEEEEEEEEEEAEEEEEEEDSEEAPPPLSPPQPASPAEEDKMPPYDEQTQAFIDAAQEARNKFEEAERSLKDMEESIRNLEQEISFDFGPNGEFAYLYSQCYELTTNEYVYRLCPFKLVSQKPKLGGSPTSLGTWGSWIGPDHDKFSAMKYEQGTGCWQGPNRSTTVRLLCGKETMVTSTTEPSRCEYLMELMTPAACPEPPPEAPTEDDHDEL
UniProt Q16512, sequence (Q16512 whole entry, looked up): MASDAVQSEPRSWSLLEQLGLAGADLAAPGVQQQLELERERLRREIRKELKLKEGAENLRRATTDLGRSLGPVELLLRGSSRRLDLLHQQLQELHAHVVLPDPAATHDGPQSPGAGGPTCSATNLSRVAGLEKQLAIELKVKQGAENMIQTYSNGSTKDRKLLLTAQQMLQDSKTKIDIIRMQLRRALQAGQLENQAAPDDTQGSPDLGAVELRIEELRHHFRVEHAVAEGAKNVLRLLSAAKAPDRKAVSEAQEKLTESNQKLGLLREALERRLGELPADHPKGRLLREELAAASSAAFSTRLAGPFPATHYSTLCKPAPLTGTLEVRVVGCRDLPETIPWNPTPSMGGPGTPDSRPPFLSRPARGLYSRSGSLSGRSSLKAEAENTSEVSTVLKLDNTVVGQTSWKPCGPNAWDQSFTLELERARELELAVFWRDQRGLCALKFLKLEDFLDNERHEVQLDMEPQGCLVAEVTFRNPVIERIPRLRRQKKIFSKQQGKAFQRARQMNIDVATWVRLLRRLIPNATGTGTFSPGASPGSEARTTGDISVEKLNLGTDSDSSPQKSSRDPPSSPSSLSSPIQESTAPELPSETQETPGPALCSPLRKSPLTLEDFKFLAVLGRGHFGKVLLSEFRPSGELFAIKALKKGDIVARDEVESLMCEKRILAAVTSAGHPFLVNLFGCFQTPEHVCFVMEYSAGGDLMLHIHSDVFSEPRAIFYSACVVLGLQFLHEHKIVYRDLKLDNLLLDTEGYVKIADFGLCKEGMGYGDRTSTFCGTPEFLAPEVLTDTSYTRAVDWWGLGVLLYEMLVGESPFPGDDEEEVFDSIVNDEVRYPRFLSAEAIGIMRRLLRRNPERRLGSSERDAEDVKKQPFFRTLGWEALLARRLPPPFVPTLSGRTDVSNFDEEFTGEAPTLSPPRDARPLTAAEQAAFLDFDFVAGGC
UniProt Q8TD55, sequence (Q8TD55 whole entry, looked up): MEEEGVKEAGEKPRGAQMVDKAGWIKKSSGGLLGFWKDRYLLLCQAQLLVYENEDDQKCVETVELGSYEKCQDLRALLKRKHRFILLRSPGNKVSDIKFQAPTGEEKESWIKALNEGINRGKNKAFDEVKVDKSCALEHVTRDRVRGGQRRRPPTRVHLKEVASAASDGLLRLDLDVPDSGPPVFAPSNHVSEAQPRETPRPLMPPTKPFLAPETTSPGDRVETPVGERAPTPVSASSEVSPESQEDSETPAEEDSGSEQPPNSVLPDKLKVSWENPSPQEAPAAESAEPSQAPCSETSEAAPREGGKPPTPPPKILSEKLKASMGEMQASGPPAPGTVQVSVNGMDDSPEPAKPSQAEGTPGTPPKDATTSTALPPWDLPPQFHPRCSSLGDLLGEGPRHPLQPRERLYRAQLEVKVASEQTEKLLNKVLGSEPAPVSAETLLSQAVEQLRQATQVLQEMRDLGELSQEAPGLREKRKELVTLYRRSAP
UniProt Q9Y606, sequence (Q9Y606 whole entry, looked up): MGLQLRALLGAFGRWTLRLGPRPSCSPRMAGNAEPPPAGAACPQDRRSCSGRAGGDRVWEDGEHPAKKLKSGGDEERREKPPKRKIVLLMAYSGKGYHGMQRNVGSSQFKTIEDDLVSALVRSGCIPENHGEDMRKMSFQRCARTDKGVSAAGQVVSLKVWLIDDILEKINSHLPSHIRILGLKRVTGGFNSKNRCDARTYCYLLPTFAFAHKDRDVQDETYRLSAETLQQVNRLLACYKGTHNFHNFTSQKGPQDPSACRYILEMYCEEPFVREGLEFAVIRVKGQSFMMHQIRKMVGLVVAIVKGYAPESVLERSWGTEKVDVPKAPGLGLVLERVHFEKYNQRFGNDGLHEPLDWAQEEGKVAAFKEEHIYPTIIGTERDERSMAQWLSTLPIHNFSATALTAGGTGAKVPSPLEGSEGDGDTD
UniProt P07737, sequence (P07737 whole entry, looked up): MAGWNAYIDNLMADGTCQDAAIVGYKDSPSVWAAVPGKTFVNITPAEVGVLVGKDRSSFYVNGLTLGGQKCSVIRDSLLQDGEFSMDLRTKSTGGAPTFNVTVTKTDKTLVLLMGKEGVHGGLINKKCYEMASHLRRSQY
UniProt Q03393, sequence (Q03393 whole entry, looked up): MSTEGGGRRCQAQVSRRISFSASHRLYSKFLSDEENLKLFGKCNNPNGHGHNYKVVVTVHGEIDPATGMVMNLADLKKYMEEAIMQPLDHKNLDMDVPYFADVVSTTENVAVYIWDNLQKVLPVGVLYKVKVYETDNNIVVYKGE

| Target | log2 fold change [1] | log2 fold change [2] | log2 fold change [3] | log2 fold change [4] | log2 fold change [5] | log2 fold change [6] | log2 fold change [7] | log2 fold change [8] | log2 fold change [9] | log2 fold change [10] |
| --- | --- | --- | --- | --- | --- | --- | --- | --- | --- | --- |
| PDIA4 (UniProt P13667) | -0.011 | 0.062 | 0.005 | -0.017 | -0.008 | 0.006 | 0 | 0.04 | 0.007 | -0.001 |
| PRC1 (UniProt O43663) | 0.026 | 0.027 | 0.013 | -0.026 | -0.004 | 0.059 | -0.054 | -0.011 | 0.126 | 0.008 |
| PLEKHO2 (UniProt Q8TD55) | 0.188 | 0.008 | -0.023 | 0.106 | -0.06 | 0.184 | -0.014 | -0.075 | 0.186 | -0.004 |
| PDCD10 (UniProt Q9BUL8) | -0.029 | -0.001 | -0.009 | -0.049 | -0.028 | -0.007 | 0.087 | 0.035 | -0.025 | -0.012 |
| PPP2R3C (UniProt Q969Q6) | -0.061 | -0.009 | -0.126 | -0.025 | -0.019 | 0.033 | -0.032 | -0.023 | -0.035 | -0.018 |
| PLA2G4B isoform 6 (UniProt P0C869) | 0.099 | 0.064 | 0.048 | -0.099 | 0.023 | 0.062 | -0.021 | -0.011 | 0.026 | 0.065 |
| PREP (UniProt P48147) | 0.026 | -0.016 | 0.028 | -0.007 | -0.002 | 0.002 | -0.002 | -0.024 | 0.014 | -0.007 |
| PFKP (UniProt Q01813) | -0.01 | -0.006 | 0.019 | -0.001 | -0.01 | 0 | 0.032 | 0.033 | 0.031 | -0.003 |
| PUS1 (UniProt Q9Y606) | 0.033 | -0.174 | 0.007 | 0.01 | 0.024 | 0.005 | -0.06 | 0.016 | -0.021 | 0.004 |
| PRRC2A (UniProt P48634) | -0.026 | -0.018 | 0.073 | -0.002 | 0.006 | -0.09 | 0.014 | 0.01 | 0.006 | 0.026 |
| PMPCA (UniProt Q10713) | -0.034 | -0.012 | 0.073 | 0.008 | -0.006 | 0.043 | -0.014 | -0.026 | -0.012 | 0.007 |
| PHACTR4 isoform 2 (UniProt Q8IZ21) | 0.003 | -0.02 | 0.012 | -0.004 | -0.021 | 0.021 | 0.013 | -0.017 | 0.052 | 0.011 |
| POLA1 (UniProt P09884) | 0.009 | -0.039 | -0.02 | -0.015 | -0.036 | 0.084 | -0.005 | -0.034 | 0.015 | -0.003 |
| PRMT7 (UniProt Q9NVM4) | -0.042 | 0.004 | 0.024 | 0.038 | 0.008 | -0.023 | -0.083 | -0.033 | -0.031 | -0.008 |
| POGK (UniProt Q9P215) | 0.052 | 0.053 | 0.034 | -0.059 | -0.023 | 0.104 | -0.03 | 0 | 0.022 | 0.025 |
| PCBP2 (UniProt F8W0G4) | -0.117 | -0.36 | -0.007 | -0.102 | 0.022 | 0.005 | -0.236 | -0.241 | 0.079 | 0.093 |
| PRKCSH (UniProt P14314) | -0.027 | 0.013 | 0.01 | -0.012 | -0.012 | 0.023 | 0.07 | 0.027 | -0.027 | 0.005 |
| PRIMPOL (UniProt Q96LW4) | -0.063 | 0.007 | -0.02 | -0.025 | 0.076 | -0.013 | 0.019 | 0.009 | -0.046 | 0.059 |
| PTS (UniProt Q03393) | -0.018 | -0.112 | -0.018 | 0.034 | 0.001 | 0.074 | -0.023 | -0.069 | 0.002 | 0.028 |
| PPIE (UniProt Q9UNP9) | 0.005 | -0.022 | 0.064 | 0.031 | -0.008 | 0.001 | -0.002 | -0.025 | 0.025 | -0.019 |
| PKN1 isoform 2 (UniProt Q16512) | -0.014 | 0.007 | 0.018 | -0.048 | -0.042 | -0.004 | -0.175 | -0.191 | -0.203 | -0.174 |
| PPIL3 (UniProt Q9H2H8) | 0.022 | 0.071 | 0 | -0.016 | -0.039 | -0.012 | -0.028 | -0.004 | 0.071 | 0.03 |
| PPP2R5C isoform 5 (UniProt Q13362) | -0.013 | -0.025 | -0.009 | -0.025 | 0.016 | -0.002 | -0.039 | 0.01 | 0.027 | 0.013 |
| PDPK1 (UniProt O15530) | -0.066 | -0.007 | -0.081 | -0.047 | -0.055 | 0.005 | 0.298 | 0.552 (active) | 0.019 | 0.018 |
| PFKFB4 (UniProt Q16877) | 0.02 | 0.044 | 0.041 | -0.024 | -0.031 | 0.096 | -0.083 | -0.003 | 0.067 | -0.023 |
| PFN1 (UniProt P07737) | -0.022 | -0.017 | 0.01 | 0.019 | -0.007 | -0.006 | 0.015 | -0.002 | 0.01 | -0.007 |
| PDCD4 (UniProt Q53EL6) | 0 | -0.052 | -0.02 | -0.003 | -0.004 | -0.026 | 0.014 | -0.011 | 0.008 | 0.015 |
| PIP4K2B (UniProt P78356) | 0.038 | -0.193 | -0.021 | 0.012 | 0.096 | 0.067 | 0.013 | 0.032 | -0.02 | -0.019 |
| PDE2A (UniProt O00408) | -0.015 | 0.082 | 0.12 | -0.337 | -0.055 | 0.249 | -0.257 | 0.001 | -0.027 | 0.18 |
| PRKRA (UniProt O75569) | 0.016 | -0.1 | -0.061 | -0.01 | 0.08 | 0.012 | -0.012 | -0.074 | 0.018 | 0.033 |
